# Sampled rows, rich in hits. Any-hit rate of the full collection: about 10%.
# HEK293 tox – kills HEK 293 cells; HEK 293 viability, ATP luminescence (CellTiter-Glo), 48-72 h; Potency, µM (highest dose often 115 µM), for inactives: at the top dose activity change, negative = cytotoxicity, actives largely listed as inhibitors; hit rate 6.6% among 94,000; AID 1345083; further: nearly all actives have a fitted effect of over 60% in size
#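 HEK 293 cells seeded at 250 cells/well were exposed to compound for 48 or 72 hr at 37 degree Celsius. Viability taken as ATP content by CellTiter-Glo luminescence.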
# 3T3 cytotox – NIH 3T3 cell cytotoxicity; NIH 3T3 viability, CellTiter-Glo ATP luminescence, 48-72 h; hit rate 4.3% among 94,000; Potency, µM (top dose mostly 96.7 µM), inactives show top-dose activity change, negative = cytotoxicity, usual class: inhibitors; AID 1345082; further: nearly all actives have a fitted effect of over 55% in size
#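 Cytotoxicity is measured as loss of cellular ATP: NIH 3T3 cells (400/well) are exposed to compound for 48 or 72 hr at 37 °C, then CellTiter-Glo luminescence is imaged after 10 min at room temperature.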
# GPT2 inh – blocks human glutamate pyruvate transaminase 2. Q8TD30. Recombinant GPT2, coupled pyruvate oxidase/HRP Amplex Red fluorescence. Potency, µM (doses to about 57.7 µM), for the others: at the top dose activity change, negative = inhibition, most hits filed as inhibitors. hit rate 0.25% among 100,000. AID 1671188; further: nearly all actives have a fitted effect of over 60% in size
#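 GPT2 10ng/uL, a-KG 250uM, L-Ala 2mM, HEPES pH7.5 + 0.0001% Tween; 30 min RT. Then Amplex mix (PO/HRP/ThPP), 30 min RT dark, fluorescence. AOA 50uM used as positive control.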
# NPR1 antag – blocks ANP-stimulated signaling of human Npr1 receptor; P16066; HEK293 hNpr1 GloSensor cGMP, ANP-stimulated luminescence; Potency, µM (top dose mostly 46.3 µM), for inactives: at the top dose activity change, negative = inhibition, usual class: inhibitors; hit rate 1.6% among 76,000; AID 1347048; calls by dose curve; further: nearly all actives have a fitted effect of over 60% in size
#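 HEK293 cells stably expressing human Npr1 and cGMP GloSensor pGS-40F, loaded 2 h with 2% GloSensor reagent, given compound 30 min at room temperature. Luminescence read before and 20 min after 0.1 nM hNppA.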
# Luciferase inh – blocks purified firefly luciferase enzyme activity; P08659; purified P. pyralis luciferase, luminescence, biochemical; Potency, µM (doses to about 115 µM), usual class: inhibitors; hit rate 2.5% among 76,000; further: nearly all actives have a fitted effect of over 65% in size
# Target sequence (P08659 whole entry, looked up): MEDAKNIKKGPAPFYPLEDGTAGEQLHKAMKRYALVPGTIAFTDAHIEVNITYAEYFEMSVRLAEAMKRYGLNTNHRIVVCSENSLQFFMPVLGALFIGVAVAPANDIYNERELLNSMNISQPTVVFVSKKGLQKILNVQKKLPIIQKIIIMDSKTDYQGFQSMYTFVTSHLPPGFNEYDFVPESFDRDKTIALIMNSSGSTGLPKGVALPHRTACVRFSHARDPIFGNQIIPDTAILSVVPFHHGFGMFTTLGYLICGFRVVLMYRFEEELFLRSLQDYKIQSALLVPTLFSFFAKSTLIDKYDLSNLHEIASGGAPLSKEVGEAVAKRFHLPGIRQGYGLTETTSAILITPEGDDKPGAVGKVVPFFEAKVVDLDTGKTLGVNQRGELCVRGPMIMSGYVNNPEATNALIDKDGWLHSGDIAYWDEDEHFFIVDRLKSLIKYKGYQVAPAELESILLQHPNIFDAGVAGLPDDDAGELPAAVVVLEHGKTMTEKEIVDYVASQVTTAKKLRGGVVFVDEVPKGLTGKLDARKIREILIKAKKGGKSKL
#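 Luminescence read by CCD imaging after purified firefly luciferase (10nM final) was added to substrate buffer holding 10uM D-luciferin and 10uM ATP, pH 7.5, pre-dosed with compound.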
# An asterisk follows results filed as active; i = inactive; ? = inconclusive; nt = no result shown; ! = a repeat was not active; [ ] = dose if it differs, or a comment. Unless noted, the call rests on the fitted dose curve; in most records, active means well fitted curve in the direction sought with a large enough effect; inconclusive means small, poorly fitted or top-dose-only effect, or another doubt; inactive means no such curve, though single readings can be large; an effect the other way counts as inactive or inconclusive. On the % scale 0 is the no-effect control and ±100 the full control effect; potency means the concentration at half of the fitted maximal effect.
SMILES,HEK293 tox,3T3 cytotox,GPT2 inh,NPR1 antag,Luciferase inh
Cc1ccc2nc(NC(=O)C3CC(=O)N(c4n[nH]c5ccccc45)C3)sc2c1 (centres undefined),40µM*,32µM*,-6%,-1%,i
COc1cccc(NC(=O)c2ccc3c(c2)C(O)CCCCCN3C)c1 (centres undefined),?,?,i,-23%,35µM*
CC(C)NC(=O)C1COC2(CCN(C(=O)c3ccc(F)cc3)CC2)N1C(=O)c1cccc(F)c1 (centres undefined),0%,i,i,8%,i
O=C1CCC2(C(=O)Nc3ccc(F)cc3F)CCCC=C2N1c1ccccc1 (centres undefined),-12%,-23%,-2%,-1%,?
CCC(=O)N1CC(C(=O)N2CCCCC2)[C@H](c2ccncc2)C1 (some centres undefined),i,-3%,i,1%,i
COc1ccccc1-c1cccc(C(=O)N2CCC[C@H]2C(=O)NCc2ccc(F)cc2F)c1,?,?,0%,nt,nt
O=C1Cc2c(-c3cccc(CO)c3)n[nH]c2CN1c1ccccc1,-10%[172 µM],?,-3%[88.5 µM],8%[70.6 µM],i
Cc1nnc2ccc(N3CCC(NC(=O)C(C)(C)C)C3)nn12 (centres undefined),-7%[172 µM],-24%[138 µM],nt,nt,nt
COc1cccc(-c2cccc(C(=O)O)c2)c1,3%[230 µM],-3%[174 µM],-16%[88.5 µM],nt,nt
CC1(C)[C@H](Cc2cc(CN3CCCCC3)on2)C[C@@H]1N,?,?,i,1%[70.6 µM],i
CSc1ccc(NC(=O)c2ccc3c(c2)N(C)C2CCCCN2C3=O)cc1 (centres undefined),?,?,i,-1%,45µM*
O=C1N2CCCC2CN1C1CCN(Cc2cccc(Cl)c2)CC1 (centres undefined),-16%[172 µM],-4%[138 µM],-6%[88.5 µM],1%[70.6 µM],i
CN1CCN(c2ccc(-c3nccc4c(=O)cc(N(C)C5CCOCC5)oc34)cn2)CC1,i,89µM*,-7%[88.5 µM],4%[70.6 µM],i
CCCn1ncc(CN(C)CC2CCN(CCc3ccc(Cl)cc3)CC2)c1C,22µM*,35µM*,i,-2%,i
O=C(NCc1ccccc1)N1CCOC(CN(CC2CC2)C(=O)c2cccc(F)c2)C1 (centres undefined),?,-20%,i,0%,i
O=C(Nc1nccs1)[C@@H]1C[C@H](c2ccc(F)cc2)N(Cc2ccccc2Cl)C1,?,32µM*,-23%[88.5 µM],-3%[70.6 µM],i
O=C(NCCc1ccc(Cl)cc1)c1ccc2nnc(-c3cccc(C(F)(F)F)c3)n2c1,?,22µM*,i,nt,nt
CC1(COc2cccnc2)COc2ccc(C(=O)Nc3cccc(Cl)c3)cc2N1 (centres undefined),22µM*,?,?,28µM*,?
COc1ccc(CN2CCNc3cnc(Oc4ccccc4)cc3C2)cc1O,63µM*,?,-10%[88.5 µM],-4%[70.6 µM],i
Fc1cccc(CN2CCO[C@@H](COc3ccccn3)[C@@H]2c2ccccc2)c1,?,35µM*,i,nt,nt
N#Cc1cccc(NC(=O)N2Cc3[nH]cnc3C[C@H]2c2nc(-c3ccc(Cl)cc3)no2)c1,?,79µM*,-13%,-19%,i
Cc1ccc2nc(C3CCN(Cc4ccc(-c5cccs5)cc4)CC3)[nH]c(=O)c2c1,35µM*!,?,-12%,-22%,i
COc1ccccc1NC(=O)N1CC(C(=O)N(C)C)C2(CCOCC2)C1 (centres undefined),-18%,-5%,-26%,-11%,i
COc1ccc(-c2noc([C@@H]3C[C@@H](O)CN3C3CCN(C)CC3)n2)cc1,-23%[172 µM],-10%[174 µM],3%[88.5 µM],7%[70.6 µM],71µM*
COCc1nc(C2CCN(C(=O)Cc3c[nH]c4ccccc34)C2)no1 (centres undefined),i,2%,i,-1%,i
SMILES,HEK293 tox,3T3 cytotox,GPT2 inh,NPR1 antag,Luciferase inh
CC1(CO)CC[C@]2(C(=O)O[C@@H]3O[C@H](CO)[C@@H](O)[C@H](O)[C@H]3O)CC[C@]3(C)C(=CCC4[C@@]5(C)CC[C@H](O[C@@H]6O[C@H](C(=O)O)[C@@H](O)[C@H](O)[C@H]6O)C(C)(C)C5CC[C@]43C)C2C1 (some centres undefined),nt,nt,i,nt,nt
O=C(NCC1COc2ncncc2C(=O)N1Cc1ccccc1)c1ccn[nH]1 (centres undefined),-27%[172 µM],?,i,-4%[70.6 µM],i
CC(C)NC(=O)C1COC2(CCN(C(=O)c3cccc(F)c3)CC2)N1C(=O)c1ccccc1 (centres undefined),5%,i,i,2%,i
O=C(NC1CC1)C1CCCN(Cc2cccc(-c3ccc(F)cc3F)c2)C1 (centres undefined),40µM*,?,-13%,nt,nt
O=C(NCc1ccccc1Cl)c1ccc2nnc(-c3ccoc3)n2c1,112µM*,?,-7%[88.5 µM],nt,nt
COc1ccccc1C(=O)N1CCCn2nc(C)c(-c3ccccc3C(C)C)c21,89µM*,?,-5%[88.5 µM],-2%[70.6 µM],i
COc1ccccc1-c1cccc(COc2ccc3c(cnn3CC[S+](C)(=O)[O-])c2)c1,?,?,-12%[88.5 µM],?,?
COc1ccc(OC)c(CN2CCNc3cc(-c4ccnc(C)c4)ncc3C2)c1,100µM*,?,-8%[88.5 µM],4%[70.6 µM],?
Cc1cccc(-c2noc([C@@H]3Cc4nc[nH]c4CN3C(=O)Nc3cccc(F)c3)n2)c1,71µM*,35µM*,0%[88.5 µM],?,63µM*
O=C(NCCc1ccc(Cl)cc1)c1ccc2nnc(-c3ccc(OC(F)(F)F)cc3)n2c1,79µM*,-22%,i,nt,nt
O=C(Cc1ccccc1)N1CCC(Oc2cnc3c(ccn3-c3cncnc3)c2)CC1,56µM*,?,-19%[88.5 µM],-14%[70.6 µM],i
COc1ccc(NC(=O)C2CCN(c3cn[nH]c(=O)c3)C2)cc1 (centres undefined),-4%,-2%,3%,-1%,i
Cc1cccc(-c2cccc(CN3CCC(NC(=O)c4ccccc4)CC3)c2)c1,35µM*,25µM*,i,nt,nt
COc1cc(NC(=S)N[C@H]2CO[C@H]3[C@@H]2OC[C@H]3OC(=O)Nc2ccccc2)cc(OC)c1,-12%,-18%,-1%,-13%,i
COc1ccccc1CN1Cc2cc(NC(=O)c3ccc4c(c3)OCO4)ccc2OC(C)C1=O (centres undefined),40µM*,?,i,-14%,i
Cc1ccc(C(=O)N[C@@H]2CN(Cc3ccncc3)C[C@H]2CN(C)C)cc1C,25µM*,-26%,2%,3%,i
CCOc1ccc(C(=O)N[C@@H]2CN(C)C[C@H]2CN(C)C)cc1OCC,-9%,-15%,i,-2%,i
CC1=C[C@@H](CN2CCN(c3ccccn3)CC2)[C@H](C(C)C)C[C@H]1Cc1nnc(C)o1,?,?,-6%[88.5 µM],7%[70.6 µM],i
c1ccc(CO[C@H]2COCCN(c3nc4ccccc4s3)C2)cc1,112µM*,?,-10%[88.5 µM],-4%[70.6 µM],?
CCCCN1CCN(C(=O)c2cn3ccnc(-c4ccccc4)c3n2)CC1,?,-12%,i,-15%,i
CC(c1ccccc1)N1CCN(c2cccc(CN(C)[S+](C)(=O)[O-])c2F)CC1 (centres undefined),79µM*,?,nt,nt,nt
COc1ccccc1Cn1c(-c2ccc(F)cc2)nc(C)c(CCO)c1=O,?,?,2%,-11%,i

# Assay outcomes from PubChem.
